# According to ChEMBL document CHEMBL1157539, “Thousands of chemical starting points for antimalarial lead identification” (Nature, 2010):
# Legend:
# Type in all cases: functional
# Plasmodium falciparum [1] = test: GSK_TCMDC: Inhibition of Plasmodium falciparum 3D7 in whole red blood cells, using parasite LDH activity as an index of growth. Test compounds present at 2uM
# Plasmodium falciparum [2] = test: GSK_TCMDC: Inhibition of Plasmodium falciparum Dd2 in whole red blood cells, using parasite LDH activity as an index of growth. Test compounds present at 2uM
# HepG2 = test: GSK_TCMDC: Percent inhibition of human HepG2 cell line. Test compounds present at 10uM.
SMILES,Inhibition (Plasmodium falciparum [1]) [%],Inhibition (Plasmodium falciparum [2]) [%],Inhibition (HepG2) [%]
Cc1sc2nc(CN3CCCC3)nc(-n3c(NCCO)nc4ccccc43)c2c1C,96,11,19
Cn1nccc1C(=O)NCCNCc1cccc(-c2cccc(-c3nc4cc(F)ccc4[nH]3)c2)c1.O=C(O)C(F)(F)F,100,7,38
CN(C)CCCOc1cccc(NC(=O)Nc2ccc(Cl)c(Cl)c2)c1.O=C(O)C(F)(F)F,90,8,6
O=C(Nc1ccc(F)cc1F)NC1CCN(c2ccnc3cc(Cl)ccc23)C1.O=C(O)C(F)(F)F (configuration not stated),100,82,25
CCc1c(C(=O)NC2CCC(N3CCC(c4ccccc4C)CC3)CC2)[nH]c2ccc(OC)cc12 (configuration not stated),100,100,78
OCCOCn1cnc2cnc(N[C@H]3OC[C@H](O)[C@@H](O)[C@@H]3O)nc21,82,0,42
COc1cc(C2NCC3(CCOCC3)c3cc4c(cc32)OCCO4)cc(OC)c1OC.Cl (configuration not stated),95,2,24
I.N=C(N)NCC=C(c1ccccc1)c1ccccc1,94,83,9
COc1ccc(CC2(c3ccc(F)cc3)N=C(N)N(CCCc3ccc(F)c(F)c3)C2=O)cc1.O=C(O)C(F)(F)F (configuration not stated),98,98,42
CCCCc1ccc2[nH]c(NC(=O)OC)nc2c1 [PARBENDAZOLE],98,1,26
O=[N+]([O-])c1ccc(C=NNc2nc(Nc3ccccc3)nc(Nc3ccccc3)n2)o1,94,61,5
COc1ccc(CN(C)CCCOc2ccc(NC(=O)c3cccc4c(=O)c5cccc(F)c5[nH]c34)cc2)cc1OC,100,96,6
O=C(Nc1cccc(-c2nn3ccccc3c2-c2ccnc(Nc3ccc(Cc4ccncc4)cc3)n2)c1)c1c(F)cccc1F,97,97,43
CC(CNCc1cn(Cc2cc(Br)cc(Br)c2)c2ccccc12)CNc1cc(=O)c2ccccc2[nH]1 (configuration not stated),100,50,10
Clc1cccc(CNc2nc(NCCc3c[nH]cn3)nc(NC3CCCCC3)n2)c1,98,0,17
COC(=O)c1ccc(-c2ccc(-c3cccnc3)cc2C)cc1,100,98,81
Cc1c(C(=O)Nc2cc(Sc3ccc(F)cc3)cc([N+](=O)[O-])c2)sc2ncn(Cc3cccc(F)c3)c(=O)c12,100,53,0
COc1ccc2[nH]ccc(=NN=Cc3ccncc3)c2c1,99,95,4
NC1CCN(Cc2cccc(-c3ccc(-c4nc5cc(F)ccc5[nH]4)cc3)c2)C1.O=C(O)C(F)(F)F (configuration not stated),99,99,24
O=C(O)C(F)(F)F.Oc1ccc(CCCNc2nc(NCc3ccccc3-c3ccccc3)nc(NC3CCNCC3)n2)cc1,97,2,0

SMILES,Inhibition (Plasmodium falciparum [1]) [%],Inhibition (Plasmodium falciparum [2]) [%],Inhibition (HepG2) [%]
N=C(N)NN=CC(=O)Nc1cc([N+](=O)[O-])cc([N+](=O)[O-])c1.O=S(=O)(O)O,100,0,0
COc1ccc(CNCCc2cccs2)cc1-c1cccc(S(=O)(=O)NCCN2CCCC2)c1.O=C(O)C(F)(F)F,98,41,56
COc1ccc2c(c1)[nH]c1c(C=Cc3ccccc3)nccc12.O=[N+]([O-])O,91,6,19
Cc1c(S(=O)(=O)Nc2ccc3nccc(N4CCN[C@H](C)C4)c3c2)sc2ccc(Cl)cc12.Cl,96,0,16
CN1CCCN(c2ccnc3cc4c(cc23)N(C(=O)c2ccc(Cl)c(Cl)c2)CC4)CC1.Cl,100,73,20
CC(C)c1ccc(C(NC(=O)C2CCCCC2)c2ccc3cccnc3c2O)cc1 (configuration not stated),89,70,46
Oc1cccc(-c2nc(-c3ccccc3)c(-c3ccc4oc5ccc(-c6[nH]c(-c7cccc(O)c7)nc6-c6ccccc6)cc5c4c3)[nH]2)c1,91,35,30
CN(C)c1nc2cc(-n3cnc4cc(-c5ccc(Cl)cc5)sc4c3=O)ccc2n1CCCN1CCCCC1.O=C(O)C(F)(F)F,97,23,55
COc1ccc(OCCON)cc1.Cl,98,0,0
Cl.Oc1cccc(Nc2nc(NCC3CCCO3)c3ccccc3n2)c1 (configuration not stated),100,87,0
N=C(N)CCN(Cc1ccc(Cl)cc1)c1ccc(Cl)cc1,96,92,22
CC(C)Cn1cc(C2CCN(CCN3CCC(CNC(=O)c4ccc(-c5ccc(C#N)cc5)cc4)CC3)CC2)c2ccccc21,100,98,28
CCCNC[C@@H](O)[C@H](Cc1ccccc1)NC(=O)c1cc(NCC)cc(N2CCCC2=O)c1,100,76,0
CC(=O)N1N=C(c2ccc(F)cc2)Sc2c1nc(C1CCCCC1)n2C(C)=O,92,9,4
CCCCCN1CCCN(Cc2cccc(NC(=O)c3ccc(-c4ccccc4)cc3)c2)CC1.O=C(O)C(F)(F)F,95,15,23
O=C(NC1CCCC1)c1cc2c(=O)n3ccccc3nc2[nH]/c1=N/CCc1ccccc1,100,61,19
COC(=O)Cn1c2ccccc2c2c(N)c(C(=O)OC)c(C)nc21,93,1,0
COc1cc(Nc2nccn3c(-c4ccsc4)cnc23)cc(OC)c1OC,93,78,26
O=C(Nc1ccc([N+](=O)[O-])cc1O)Nc1ccccc1Oc1ccccc1,92,1,45
CNCCNCc1cccc(-c2ccc(-c3nc4cccc(C)c4[nH]3)s2)c1.O=C(O)C(F)(F)F,92,8,10

SMILES,Inhibition (Plasmodium falciparum [1]) [%],Inhibition (Plasmodium falciparum [2]) [%],Inhibition (HepG2) [%]
Cc1cc(C(=O)N[C@H]2CCN(Cc3ccc(OCCCN(C)C)cc3)C2)ccc1Br.O=C(O)C(F)(F)F,97,62,88
Cc1ccn2c(C(=O)N3CCN(c4cccc5c4nc(-c4ccoc4)n5Cc4ccccn4)CC3)c(C)nc2c1,98,99,2
CN/C(=N\O)NCCN(C)C.Cl,88,0,0
CC(NC(=O)c1cc(-c2ccccc2)nc2c1cnn2C(C)C)C1CC1 (configuration not stated),100,88,35
COc1ccc2nccc([C@@H](O)CN3CCC(NCCc4c[nH]c5ccccc45)CC3)c2c1.O=C(O)C(=O)O,98,77,0
O=C(Nc1cc(C(F)(F)F)cc(C(F)(F)F)c1)Nc1ccc(Cl)c(Cl)c1,100,100,58
CN(C)[C@@H]1C(O)=C(C(N)=O)C(=O)[C@@]2(O)C(O)=C3C(=O)c4c(O)ccc(C#Cc5ccccn5)c4C[C@H]3C[C@@H]12.Cl,92,75,17
COc1ccc(Nc2nc(N/N=C/c3ccc(O)cc3)nc(Nc3ccc([N+](=O)[O-])cc3)n2)cc1,93,16,0
NCCCNc1nc(Nc2ccc(C(F)(F)F)cc2F)c2c(=O)[nH]ccc2n1.O=C(O)C(F)(F)F,95,15,23
COc1cc(Nc2nccc(N3CCC(NS(=O)(=O)c4ccc(NC(C)=O)cc4)CC3)n2)cc(OC)c1OC,91,42,0
COc1ccc2[nH]ccc(=NN=Cc3cccc(F)c3)c2c1,100,65,13
Cc1cc(NC(=O)Nc2ccc3ncccc3c2)c2ccccc2n1,93,27,6
O=C(N1CCN(c2ccnc3cc4c(cc23)N(Cc2ccccc2)CC4)CC1)C(F)(F)F,100,100,8
COc1ccc(CNC(=N)Nc2nc(-c3ccc(OCCCn4ccnc4)cc3)cs2)cc1.Cl,100,67,15
O=C(Nc1cccc(-c2ccc(-c3nc4cc(F)ccc4[nH]3)cc2)c1)c1ccoc1,85,6,39
Cc1cc(C(F)(F)F)n2nc(C(=O)N(C)Cc3cncn3Cc3ccc(F)cc3)cc2n1,100,96,0
Cl.c1ccc2c(Nc3ccc(Cc4ccc(Nc5c6ccccc6nc6ccccc56)cc4)cc3)c3ccccc3nc2c1,100,100,93
CCCCC(=O)NC(c1cccs1)c1cc(Cl)c2cccnc2c1O (configuration not stated),93,90,50
Cl.Cn1ccnc1S(=O)(=O)CCNCc1ccc(-c2ccc3ncnc(Nc4ccc(OCc5cccc(F)c5)c(Cl)c4)c3c2)o1,100,94,0
